Screening data from PubChem.
Hits are enriched below; roughly 19% of the tested compounds scored in any of these assays.
HT1080-NT tox = kills 2HG-producing HT-1080-NT fibrosarcoma cells; HT-1080-NT fibrosarcoma viability, CellTiter-Glo ATP luminescence, 48 h; Potency, µM (series often up to 46.1 µM), for the others: top-dose activity, negative = less viability, hits mostly cytotoxic; 360,000 compounds, 1.6% hits;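 also: NT is the 2HG producing partner of a matched IDH1 knockdown line; potency is read from the fitted curve at half-maximal effect; 0% = DMSO-treated cells and -100% = media-only wells without cells; nearly all actives have a fitted effect of over 55% in size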
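Viability by CellTiter-Glo luminescence after 48 h compound exposure at 37C of HT-1080-NT cells (750/well, RPMI, 5% FBS). % activity scaled between DMSO wells and medium-only wells, then curve-fitted and categorized by curve class.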
IL-1B inflam inh = inflammasome signaling inhibition, IL-1 beta readout. activity change, % at 57.5 µM. AID 743279. THP-1 LPS/ATP IL-1B secretion, AlphaLISA, 16 h; stronger effect = lower value. 360,000 compounds, 4.7% hits; in the data active = activity change below about -50%; inconclusive = mostly about -30% to -49%
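Secreted IL-1B measured by AlphaLISA bead assay after 16 h compound exposure of THP-1 cells; compounds (final up to 57.5 uM) added 1 h before LPS (250 ng/mL) and ATP (1.25 mM) stimulation; lower signal means less secretion.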
HT1080 IDH1KD tx = HT-1080 IDH1 knockdown cell toxicity (counter line); HT-1080 IDH1 knockdown viability, ATP luminescence, 48 h; Potency, µM (top dose mostly 46.1 µM), without a hit: at the top dose activity, negative = toxicity, usual class: cytotoxic; 360,000 compounds, 2% hits;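 also: potency is read from the fitted curve at half-maximal effect; 0% = DMSO wells and -100% = cell-free medium wells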
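Luminescent ATP read-out (CellTiter-Glo, 10 min at room temperature) after 48 h compound exposure at 37 °C gave viability of IDH1-knockdown HT-1080 cells. Activity was normalised to DMSO and cell-free wells, then fitted as concentration-response curves.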
DT40 TDP1 CPT = growth inhibition of DT40 Tdp1-/-;hTDP1 cells with camptothecin (screen for TDP1 inhibitors); chicken DT40 Tdp1-/-;hTDP1 cells + 20 nM CPT, ATP luminescence, 48 h; Potency, µM (top dose mostly 46.2 µM), without a hit: top-dose activity change, negative = growth inhibition, hits mostly inhibitors; 420,000 compounds, 12% hits; AID 686979; also: potency is read from the fitted curve at half-maximal effect; nearly all actives have a fitted effect of over 55% in size
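Chicken DT40 Tdp1-/- cells complemented with human TDP1, 400 cells/well, exposed to compounds plus 20 nM camptothecin for at least 48 h at 37 C; viability read as ATP content by CellTiter-Glo luminescence.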
DT40 TDP1 no CPT = qHTS for Inhibitors of human tyrosyl-DNA phosphodiesterase 1 (TDP1): qHTS in cells in absence of CPT | DT40 Tdp1-/- hTDP1 cells, no CPT, ATP luminescence, 48 h | Potency, µM (doses to about 46.2 µM), for inactives: top-dose activity change, negative = growth inhibition, actives largely listed as inhibitors | 420,000 compounds, 15% hits | AID 686978, 2013; also: potency is read from the fitted curve at half-maximal effect; nearly all actives have a fitted effect of over 55% in size
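A cellular qHTS used chicken DT40 cells lacking endogenous Tdp1 but carrying stably transfected human TDP1. Compounds were applied without camptothecin, and cell growth kinetics were judged by ATP-dependent luminescence after ≥48 hr.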
ELG1 repair inh = inhibitors of ELG1-dependent DNA repair in HEK293T cells; AID 504467; Potency, µM (series often up to 46.1 µM), inactives show at the top dose activity change, negative = inhibition, hits mostly inhibitors; 330,000 compounds, 2.3% hits; HEK293T ELG1-luciferase reporter, luminescence, 16 h; DNA damage induced by 5-fluorouridine; also: potency is read from the fitted curve at half-maximal effect; nearly all actives have a fitted effect of over 55% in size
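Step one: seed 2,000 cells per well. Step two: pin-transfer compound or DMSO alongside 5-fluorouridine. Step three: incubate 16 hr, 37 °C, 5% CO2. Step four: add ONE-Glo, wait 30 min, read luminescence.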
The depositor's hits bear a star; i = inactive; ? = inconclusive; . = no result shown; [ ] = remark or other dose. Unless noted, calls follow the shape of the dose curve; as a rule, active = well fitted curve in the direction sought with a large enough effect; inconclusive = small, poorly fitted or top-dose-only effect, or another doubt; inactive = no such curve, though single readings can be large; an effect the other way counts as inactive or inconclusive. Unless noted, % is scaled to controls: 0 for no effect and ±100 for the full control effect.

SMILES | HT1080-NT tox | IL-1B inflam inh | HT1080 IDH1KD tx | DT40 TDP1 CPT | DT40 TDP1 no CPT | ELG1 repair inh
CC(=O)NCCOc1nc(N2CCCCC2)nc(N2CCCCC2)n1 | -1.1% | 23.3 | -0.3% | -25.2% | 14.6µM* | 8.3%
Cc1cccc(C)c1NC(=O)Nc1nnc([C@@H]2C[C@H](O)[C@@H](CO)O2)s1 | 15.8% | -9.2 | 16.9% | -1.8% | -4.1% | .
CC1(C)CC(=O)C2=C(C1)NC1=C(C(=O)c3ccccc31)C2c1ccc(Cl)cc1 (stereo unspecified) | -13.7% | -54.2* | 18.4µM* | ? | ? | ?
COc1ccc(OCC(=O)N2CCc3c([nH]c4ccccc34)C2c2ccccn2)cc1 (stereo unspecified) | -3.4% | -17.3 | -2.4% | ? | ? | ?
COc1ccc(CSc2nc3ccncc3n2CC(=O)Nc2ccc(C)c(F)c2)cc1 | . | . | . | -28.5% | -15.0% | .
CC[C@@H](C)[C@@H]1CN([C@@H](C)CN2CCC[C@H]2CN2C(N)=NC[C@@H]2Cc2ccccc2)C(=N)N1CCCC1CCCC1 | -2.9% | -63.4* | 0.2% | ? | ? | 7.2%
O=C1NC[C@@H](c2ccccc2)OC(=O)[C@@H](Cc2ccc(F)cc2)CC/C=C/C[C@@H]1CC(=O)N(CCO)Cc1ccccc1 | -21.5% | ? | . | 16.4µM* | 14.6µM* | ?
CC1(C)Cc2c(c(N3CCCC3)nc3sc4c(N5CCN(CCO)CC5)ncnc4c23)CO1 | ? | -61.1* | -5.3% | 16.4µM* | 11.2µM* | 8.2µM*
COc1nccnc1NS(=O)(=O)c1ccc(N=Cc2c(C)[nH]n(-c3ccccc3)c2=O)cc1 | 1.1% | 9.0 | -7.7% | -28.5% | ? | -0.4%
COc1cc(/C=N/NC(=S)NCc2ccco2)cc(OC)c1OC | 2.6% | 0.0 | -0.1% | 16.4µM* | ? | -24.0%
CCOC(=O)Cc1csc(-n2sc3ccccc3c2=O)n1 | 16.7% | 22.7 | 1.7% | 5.17µM* | 11.6µM* | ?
Cc1ccc(SCC(=O)OCC(=O)N(CCC#N)c2ccccc2)cc1 | -2.5%[9.24 µM] | 36.7 | -1.7% | -18.0% | -16.4% | 0.0%
CCOC(=O)C1=C(N)Oc2cc(O)ccc2C1c1ccc(F)cc1F (stereo unspecified) | -9.2% | 99.8 | -4.5% | -29.9% | -17.9% | 0.9%
Cc1ccc(S(=O)(=O)/N=C(\Sc2ccccc2)c2ccccc2)cc1 | 25.9% | -50.4* | -24.6% | 5.8µM* | 6.51µM* | ?
O=C(NC1CC1)c1ccc(NC(=O)C2CCC2)cc1 | -5.7% | 2.6 | -4.1% | ? | ? | .
COC(=O)c1cc2occc2n1CC(=O)Nc1ccc(N(C)C)cc1 | . | . | . | -22.9% | -28.8% | .
CC1=NN(c2nc(-c3ccc(C)cc3)cs2)C(=O)C1N=Nc1ccccc1O (stereo unspecified) | -27.4% | 241.0 | ? | 4.11µM* | 4.61µM* | ?
O=C1C=C(Nc2ccc(F)cc2)c2ccccc2C1=O | ? | -0.4 | ? | 7.31µM* | 9.2µM* | ?
O=C(NCCCNC(=O)c1cnccn1)c1ccc(Br)cc1 | -5.8% | 43.8 | -0.8% | 3.6% | 6.4% | 10.9%
COc1cc(N(C)C)c(OC)cc1/C=C1\C=Cc2ccccc21 | . | . | . | ? | 12.6µM* | .
CSc1cnnc2ccccc12 | 2.0% | 7.5 | -2.2% | -5.1% | -10.7% | .
COc1ccc(CNc2nc(-c3ccccc3OC)nc3ccccc23)c(OC)c1 | . | . | . | 23.1µM* | 9.2µM* | .
COc1ccccc1Cn1c(=S)[nH]c2cc(C(=O)NCCN3CCOCC3)ccc2c1=O | 1.0% | 9.3 | 8.2% | -5.6% | -18.0% | 6.0%
C/C(=N\NC(=O)COc1ccccc1[N+](=O)[O-])c1cccc(NC(=O)c2ccncc2)c1 | 0.2% | i | -2.2% | ? | 8.2µM* | 9.2µM*
O=C(Nc1ccc(F)c(Cl)c1)c1cc(C2CCCN(C(=O)c3cccs3)C2)on1 (stereo unspecified) | -14.5% | -12.1 | -21.7% | ? | ? | .
SMILES | HT1080-NT tox | IL-1B inflam inh | HT1080 IDH1KD tx | DT40 TDP1 CPT | DT40 TDP1 no CPT | ELG1 repair inh
CCn1c(-c2ccc(C)cc2)nn(CC(=O)NCCc2ccccc2)c1=S | -13.6% | -11.9 | -22.4% | 2.91µM* | 2.91µM* | -10.2%
c1ccc2c(c1)CCN(c1nc3ccccc3n3cnnc13)C2 | -19.4% | -4.4 | -4.4% | 23.1µM* | ? | ?
CC1CCN(C(=O)CN2c3ccc(C(C)C)cc3-c3ccccc3S2(=O)=O)CC1 | . | . | . | 14.6µM* | 23.1µM* | .
CC1=C(C(=O)c2ccccc2)C(c2ccc(O)cc2)NC(=S)N1 (stereo unspecified) | -2.0% | -11.4 | 4.8% | -3.5% | 2.9% | -5.2%
O=S(=O)(NNc1ncc(C(F)(F)F)cc1Cl)c1ccccc1 | ? | ? | ? | 16.4µM* | ? | ?
NC(=S)Nc1nc2ccccc2s1 | -1.3% | 0.0 | 14.6µM* | 2.59µM* | 4.11µM* | ?
O=S1(=O)CCOCCCN1Cc1cccc(Cl)c1 | . | . | . | -72.1% | ? | .
COc1cc(/C=N\NC(=O)c2ccc(=O)[nH]n2)cc(OC)c1OC | 13.9% | 56.0 | 26.2% | ? | ? | -14.6%
O=C(c1cccs1)N1C[C@@H](O)[C@H](n2cc(-c3ccc(F)cc3)nn2)C[C@@H]1c1ccccc1 | -8.2% | 9.4 | -10.3% | 18.4µM* | 16.4µM* | .
CCCCOC(=O)C[N+](C)(C)CCOC1CC2CCC1(C)C2(C)C (stereo unspecified) | ? | ? | -28.2% | 2.06µM* | 1.84µM* | ?
O=S(=O)(NC1=NCCCCC1)c1ccccc1Cl | 2.7% | 6.7 | 6.0% | -1.5% | 16.2% | 3.5%
CC(O)CNCCNCc1c(OCc2ccccc2)ccc2ccccc12 (stereo unspecified) | 17.8µM* | -86.8* | 11.2µM* | 16.4µM* | 23.1µM* | 9.8%
CCc1ccc(-c2nc(CN3CCCC(C(=O)NCc4ccccc4Cl)C3)c(C)o2)cc1 (stereo unspecified) | . | . | . | 6.51µM* | 4.61µM* | .
CC1CC2=C(NC(=S)NC2c2cccc(F)c2)/C(=C/c2cccc(F)c2)C1 (stereo unspecified) | -29.4% | -63.8* | ? | ? | 16.4µM* | ?
